# Test results as given in ChEMBL document CHEMBL4513149, “CO-ADD screening of MMV (CH) - MMV compounds” (2021).
# Results with a measured potency or affinity are listed apart.
# Tested on: Cryptococcus neoformans
# Details: Concentration 20 uM; ASSAY_TEST Inhibition of Fungal Growth; detection method Resazurin; Absorption (OD600-OD570); plate type 384well; NBS; CORNING #3640
row,SMILES,Inhibition
1,CN1CCN(S(=O)(=O)c2ccc(-c3ccc4c(Nc5ccc6nn[nH]c6c5)ccnc4c3)cc2)CC1,-7.38%
2,CCN(CC)CCCCCCNc1cc(OC)cc2c(C)ccnc12.Cc1ccc(S(=O)(=O)O)cc1,2.4%
3,CN(C(=O)c1cc2c(-c3cncnc3)cccc2[nH]1)c1ccccc1,-9.57%
4,OCCc1ccc(Nc2nccc(-c3nnc4ccccn34)n2)cc1,-9.75%
5,CN1CCN(c2cc(-c3ccc(F)cc3)nc(-c3ccncc3)n2)CC1,-11.56%
6,CCc1ccc([C@@H]2C[C@H](C(F)(F)F)n3ncc(C(=O)NCc4ccc(OC)cc4)c3N2)cc1,-1.28%
7,COc1ccc(C2(C(=O)Nc3ccc(Br)cc3)CCCC2)cc1,-2.31%
8,O=C(c1ccc(F)cc1)N(CCNc1ccccc1)c1ccccc1,-9.35%
9,O=C(Nc1c(O)cccc1-c1nc2c(C(=O)O)cccc2o1)c1cc(-c2ccccc2)on1,-10.86%
10,COc1cccc(OC)c1C(=O)Nc1ccc(Cl)c(-c2nc3ccccc3s2)c1,-8.77%
11,c1ccc(-c2[nH]c3ccccc3c2C(c2ccccn2)N2CCCC2)cc1 (stereo unspecified),-10.11%
12,CCN(CC)C(=O)N1CCN(C)CC1 [DIETHYLCARBAMAZINE],-5.92%
13,COc1ccc(-c2nn(C(C)C)c3ncnc(N)c23)cc1OC,-0.18%
14,CC(C)C(NC(=O)Cc1cccc2ccccc12)C(=O)Nc1cccc(C#N)c1 (stereo unspecified),-4.4%
15,CC(=O)N1CCc2cc3nc(C)cc(C)c3cc21,-7.03%
16,COc1cccc(CC(=O)N2CCC(n3c(C)nc4ccc(F)cc43)CC2)c1,-4.62%
17,Cc1nc(-c2cccc(NCc3ccccc3)c2)[nH]c1C,-12.15%
18,O=C(Nc1cccc(Cl)c1)c1cnc(N2CCN(c3ccncc3)CC2)c(Cl)c1,-9.48%

row,SMILES,Inhibition
1,CCCCOC(=O)Nc1cc2nc(C3CCCCC3)[nH]c2cc1N1CCCC1,-8.19%
2,O=C(Nc1cnc2ccccc2c1)c1cccc(-n2cnnn2)c1,-9.7%
3,FC(F)(F)c1cccc(-c2nc3c(NCc4ccncc4)nccc3[nH]2)c1,5.66%
4,CC[C@H](CO)NCCN[C@H](CC)CO.Cl.Cl,1.15%
5,COc1ccccc1CNC(=O)c1cc(C2CC2)nc2c1cnn2C(C)C,-9.25%
6,COc1ccc(-c2cnc3ccc(NCc4ccc(S(N)(=O)=O)cc4)nn23)cn1,-9.08%
7,O=[N+]([O-])c1cn2c(n1)OC[C@@H](OCc1ccc(OC(F)(F)F)cc1)C2 [PRETOMANID],-5.11%
8,CNC(=O)CNc1nc(-c2ccccn2)nc2scc(-c3ccccc3)c12,-5.07%
9,O=C(C(Cc1c[nH]c2ccccc12)NS(=O)(=O)c1ccc(Cl)cc1)N1CCCCC1 (stereo unspecified),-6.5%
10,N=C(N)c1ccc(-c2cc(-c3ccccc3)on2)cc1,-9.38%
11,CC(C)(C)n1nc(Cc2cccc3ccccc23)c2c(N)ncnc21,-9.17%
12,CN1CCN(c2nccc3nc(-c4ccc(F)c(F)c4)[nH]c23)CC1,-6.31%
13,Cc1cc(C)n2nc(C(=O)Nc3cc(C(F)(F)F)ccc3N3CCOCC3)nc2n1,-4.53%
14,COc1ccc(N(CCc2cccc(C)n2)C(=O)C2CCCCC2)cc1,-4.98%
15,Cl.NCC(c1cccs1)S(=O)(=O)c1ccccc1 (stereo unspecified),-1.15%
16,COC(=O)c1c(NC(=O)c2cc3ccccc3oc2=O)sc2c1CCN(Cc1ccccc1)C2,-2.1%
17,CN(C)CCNC(=O)N1CCCN(c2ncnc3cc(-c4ccccc4)sc23)CC1,-8.19%
18,CCOc1ccc2cc(-c3nn(C(C)(C)C)c(N)c3C(N)=O)cnc2c1.Cl,-7.03%
